This passage reports growth inhibition, inhibition and outcome results from PubChem BioAssay.

Assay [1] can be described thus: antimalarial activity against Dd2 strain (AID 2302;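 active = growth inhibition above 50% at the single 2 µM test dose, taken to imply half-maximal potency below 2 µM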;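 note: 0% = DMSO untreated growth and 100% = chloroquine plus artemisinin killed control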). The conditions noted are these: P. falciparum Dd2 in RBCs, LDH growth readout, 72 h; at 2 µM; hits give high values.
A short description of assay [2]: HepG2 cytotoxicity, primary screen, cytotoxicity control for P. falciparum antimalarial project, cell-based, ATP luminescence (AID 2303;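 active = inhibition above 50%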;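 note: 0% = DMSO wells and 100% = digitonin-killed cells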). Particulars: HepG2 viability, 24-48 h, at 10 µM, hits give high values.
Assay [3] addresses L-lactate dehydrogenase (Plasmodium falciparum (isolate CDC / Honduras)) (UniProt Q27743). Kind of assay: PfLDH activity inhibition – cell lysate, 3D7 strain, counter-screen for P. falciparum growth inhibition project (AID 2304).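 Note: 0% = vehicle and 100% = reference inhibitor.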 Particulars: P. falciparum 3D7 crude extract, LDH APAD/NBT absorbance; at 2 µM; hits give high values. On the technique in general: The purpose of a counterscreen is to sort out artefacts and off-target activity.

Assay [4] is described as follows: inhibition of 3D7 malaria parasite growth – strain 3D7 (AID 2306).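 Note: 0% = DMSO wells and 100% = chloroquine plus artemisinin control wells.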 The conditions noted are these: P. falciparum 3D7 erythrocytic growth, LDH absorbance, 72 h; at 2 µM; hits give high values.
Assay [5] has as its target Calcium-dependent protein kinase 1 (Plasmodium falciparum (isolate 3D7)) (UniProt P62344). Nature of the assay: PfCDPK1 kinase inhibitors, biochemical, TCAMS library (AID 1159585; cut-off not given, nearly all actives have IC50 up to about 0.98 µM;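 note: inhibitors leave more ATP so luminescence rises with inhibition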). Particulars: recombinant PfCDPK1, Kinase-Glo ATP depletion luminescence. (Kinase-Glo reads ATP consumption through a luciferase reaction.)
Assay [6] addresses Plasmodium falciparum protein kinase 6 (PK6, PF3D7_1337100) (UniProt Q8IDW1). Nature of the assay: PfPK6 kinase inhibitors, biochemical, TCAMS library (AID 1159586). The conditions noted are these: recombinant PfPK6, Kinase-Glo ATP depletion luminescence.
Assay [7] concerns the target Protein kinase 7 (PK7), Plasmodium falciparum 3D7 (PF3D7_0213400) (UniProt Q7YTF7). Kind of assay: inhibition of Plasmodium PK7 catalytic activity – biochemical, TCAMS antimalarial set, Kinase-Glo luminescence (AID 1159587). The conditions noted are these: recombinant PfPK7, Kinase-Glo ATP depletion luminescence.
Assay [8] has as its target Calcium-dependent protein kinase 4 (Plasmodium falciparum (isolate 3D7)) (UniProt Q8IBS5). Kind of assay: PfCDPK4 kinase inhibitors, biochemical, TCAMS library (AID 1159588; cut-off not given, nearly all actives have IC50 up to about 0.91 µM). Particulars: recombinant PfCDPK4, Kinase-Glo ATP depletion luminescence.

Each structure is given as a SMILES string. A number with no mark means an inactive call. For some of these results: Measured potencies and affinities stand elsewhere. Calls of active or inactive are those of the source. Unless noted, the rule behind the calls is not given here.

Sequence of L-lactate dehydrogenase (Plasmodium falciparum (isolate CDC / Honduras)) (Q27743 whole entry, looked up): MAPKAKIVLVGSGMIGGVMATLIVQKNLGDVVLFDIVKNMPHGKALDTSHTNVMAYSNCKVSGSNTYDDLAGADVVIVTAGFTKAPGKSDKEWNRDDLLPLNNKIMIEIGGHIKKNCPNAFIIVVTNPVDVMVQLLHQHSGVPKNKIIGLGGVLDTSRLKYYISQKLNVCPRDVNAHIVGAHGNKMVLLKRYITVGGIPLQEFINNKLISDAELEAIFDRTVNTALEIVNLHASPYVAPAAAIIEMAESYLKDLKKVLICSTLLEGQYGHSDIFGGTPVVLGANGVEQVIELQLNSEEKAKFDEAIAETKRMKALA
Sequence of Calcium-dependent protein kinase 1 (Plasmodium falciparum (isolate 3D7)) (P62344 whole entry, looked up): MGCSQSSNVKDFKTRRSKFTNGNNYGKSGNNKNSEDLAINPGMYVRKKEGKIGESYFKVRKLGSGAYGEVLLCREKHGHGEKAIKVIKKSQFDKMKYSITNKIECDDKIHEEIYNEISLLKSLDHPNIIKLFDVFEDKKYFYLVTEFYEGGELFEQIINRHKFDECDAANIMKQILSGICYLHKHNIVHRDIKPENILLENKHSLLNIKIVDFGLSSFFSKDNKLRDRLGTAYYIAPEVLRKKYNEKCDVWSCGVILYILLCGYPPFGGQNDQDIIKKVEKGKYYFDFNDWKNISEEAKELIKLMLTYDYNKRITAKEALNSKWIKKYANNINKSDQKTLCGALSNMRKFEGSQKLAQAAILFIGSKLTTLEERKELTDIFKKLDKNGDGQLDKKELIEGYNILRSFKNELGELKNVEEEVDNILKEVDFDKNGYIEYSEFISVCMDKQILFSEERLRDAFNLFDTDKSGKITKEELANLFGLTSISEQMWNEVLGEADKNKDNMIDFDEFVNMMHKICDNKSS
Sequence of Protein kinase 7 (PK7), Plasmodium falciparum 3D7 (PF3D7_0213400) (Q7YTF7 1-343): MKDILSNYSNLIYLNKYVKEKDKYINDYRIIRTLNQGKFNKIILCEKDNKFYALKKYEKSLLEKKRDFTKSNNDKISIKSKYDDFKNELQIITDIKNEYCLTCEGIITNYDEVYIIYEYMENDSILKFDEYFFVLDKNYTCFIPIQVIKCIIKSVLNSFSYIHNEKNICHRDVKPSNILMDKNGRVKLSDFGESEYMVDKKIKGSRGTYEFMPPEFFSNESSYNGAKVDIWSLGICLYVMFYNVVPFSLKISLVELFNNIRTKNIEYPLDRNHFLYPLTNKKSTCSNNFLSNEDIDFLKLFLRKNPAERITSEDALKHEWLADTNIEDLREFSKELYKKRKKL
Sequence of Plasmodium falciparum protein kinase 6 (PK6, PF3D7_1337100) (Q8IDW1 1-305): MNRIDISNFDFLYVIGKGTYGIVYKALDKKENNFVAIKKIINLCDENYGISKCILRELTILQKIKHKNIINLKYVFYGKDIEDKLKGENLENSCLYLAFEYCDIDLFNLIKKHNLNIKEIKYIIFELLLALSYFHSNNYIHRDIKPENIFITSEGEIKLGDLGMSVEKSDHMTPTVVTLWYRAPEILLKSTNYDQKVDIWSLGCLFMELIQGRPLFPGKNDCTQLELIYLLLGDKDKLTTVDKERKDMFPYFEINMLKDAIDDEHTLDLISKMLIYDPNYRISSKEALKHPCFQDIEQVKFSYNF
Sequence of Calcium-dependent protein kinase 4 (Plasmodium falciparum (isolate 3D7)) (Q8IBS5 whole entry, looked up): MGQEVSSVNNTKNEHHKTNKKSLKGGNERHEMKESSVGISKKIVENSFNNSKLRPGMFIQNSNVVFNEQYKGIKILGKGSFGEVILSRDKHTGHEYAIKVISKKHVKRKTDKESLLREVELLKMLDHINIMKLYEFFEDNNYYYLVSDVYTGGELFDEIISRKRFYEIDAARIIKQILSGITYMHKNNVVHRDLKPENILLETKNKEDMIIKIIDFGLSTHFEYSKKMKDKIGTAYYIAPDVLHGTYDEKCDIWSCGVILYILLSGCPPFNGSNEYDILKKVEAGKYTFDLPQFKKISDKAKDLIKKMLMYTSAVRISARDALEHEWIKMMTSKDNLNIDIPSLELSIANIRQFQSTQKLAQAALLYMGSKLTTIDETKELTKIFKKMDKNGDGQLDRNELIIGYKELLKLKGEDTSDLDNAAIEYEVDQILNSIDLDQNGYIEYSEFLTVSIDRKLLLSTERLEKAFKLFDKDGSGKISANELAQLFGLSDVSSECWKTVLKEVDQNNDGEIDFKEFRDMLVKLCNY

`COC(=O)CCCOc1cc(Cc2cnc(N)nc2N)cc(OC)c1OC`: the growth inhibition in assay [1] was -4%; in assay [4] it was 95% (active). Also, the inhibition in assay [2] was 12%; in assay [3], -6%. Also, the outcome in assay [5], in assay [6], in assay [7] and in assay [8] was inactive.
As to `O=C(Nc1cccc(-c2ccc(-c3nc4ccc(C(F)(F)F)cc4[nH]3)cc2)c1)c1csnn1`, the growth inhibition was 93% (active) in assay [1] and 98% (active) in assay [4]. The inhibition in assay [2] is 23%; in assay [3], 3%. Also, the outcome in assay [5], in assay [6], in assay [7] and in assay [8] was inactive.
As to `N#Cc1ccc(N2CCN(Cc3cccc(-c4cccc(-c5nc6ccc(F)cc6[nH]5)c4)c3)CC2)nc1`, the growth inhibition in assay [1] is 52% (active); in assay [4] it was 90% (active). For the same molecule, the figures for the inhibition in assay [2] and in assay [3] were 26% and 3%, respectively. Also, the result in assay [5], in assay [6], in assay [7] and in assay [8] was inactive.
For `Nc1nccc2ccc(-c3ccc(NC(=O)Nc4cc(C(F)(F)F)ccc4F)cc3)cc12`, the growth inhibition was 100% (active) in assay [1] and 101% (active) in assay [4]. The inhibition was 99% (active) in assay [2] and -3% in assay [3]. The result in assay [5], in assay [6], in assay [7] and in assay [8] was inactive.
As to `CN(C)CCOc1cc(O)c2c(c1)OC(C)(C)C=C2c1cccs1`, the figures for the growth inhibition in assay [1] and in assay [4] were 10% and 99% (active), respectively. Also, the inhibition in assay [2] was 29%; in assay [3], -2%. For the same molecule, the result in assay [5], in assay [6], in assay [7] and in assay [8] was inactive.
On to `C[C@@H]1CN(c2cnn(Cc3cccc(NC(=O)Nc4ccc(F)cc4[N+](=O)[O-])c3)c(=O)c2Cl)C[C@H](C)N1`, for which the growth inhibition was 13% in assay [1] and 91% (active) in assay [4]. Besides, the inhibition is 7% in assay [2] and 6% in assay [3]. The outcome in assay [5], in assay [6], in assay [7] and in assay [8] was inactive.
`CC(=O)N1N=C(c2cccs2)Sc2c1nc(-c1ccc(Cl)cc1)n2C(C)=O`: the growth inhibition was 93% (active) in assay [1] and 99% (active) in assay [4]. The inhibition was 3% in assay [2] and 0% in assay [3]. For the same molecule, the result in assay [5], in assay [6], in assay [7] and in assay [8] was inactive.
Regarding `O=C(Nc1cccc(-c2nc3ccccc3s2)c1)c1ccccc1[N+](=O)[O-]`, the growth inhibition is 9% in assay [1] and 85% (active) in assay [4]. Further, the inhibition in assay [2] and in assay [3] was 0% each time. The result in assay [5], in assay [6], in assay [7] and in assay [8] was inactive.
Consider `O=c1cc(NCCCN(Cc2ccccc2)Cc2ccccc2)[nH]c2ccccc12`, for which the growth inhibition in assay [1] was 93% (active); in assay [4], 100% (active). The inhibition in assay [2] is 7%; in assay [3] it was -3%. Also, the outcome in assay [5], in assay [6], in assay [7] and in assay [8] was inactive.
`CCCc1cc(OC)c(C[C@@H]2c3cc(O)c(Cl)cc3CCN2C)cc1OC`: the growth inhibition in assay [1] and in assay [4] was 98% (active) throughout. Also, the inhibition is 3% in assay [2] and 8% in assay [3]. The result in assay [5], in assay [6], in assay [7] and in assay [8] was inactive.
With `COc1ccccc1CNC(=O)c1cc(C2CC2)nc2c1cnn2C(C)C`, the growth inhibition in assay [1] was 92% (active); in assay [4] it was 94% (active). In addition, the inhibition in assay [2] was 47%; in assay [3] it was 5%. Moreover, the result in assay [5], in assay [6], in assay [7] and in assay [8] was inactive.
Consider `CN(C)CCC(O)(c1ccc(Br)cc1)c1cccnc1` (stereo not given), for which the growth inhibition in assay [1] is 1%; in assay [4], 96% (active). In addition, the results for the inhibition in assay [2] and in assay [3] were 22% and 5%, respectively. Besides, the result in assay [5], in assay [6], in assay [7] and in assay [8] was inactive.
As to `O=C(/C=C/c1ccc(Cl)c(Cl)c1)NCCCCCN1CCC(c2c[nH]c3ccc(O)cc23)CC1`, the growth inhibition is 0% in assay [1] and 101% (active) in assay [4]. Moreover, the inhibition in assay [2] is 20%; in assay [3], 3%. For the same molecule, the outcome in assay [5], in assay [6], in assay [7] and in assay [8] was inactive.
Consider `N#Cc1cccc(NC(=O)Nc2cccc(-c3cccc(-c4nc5ccc(F)cc5[nH]4)c3)c2)c1`, for which the growth inhibition in assay [1] was 66% (active); in assay [4] it was 102% (active). In addition, the results for the inhibition in assay [2] and in assay [3] were 60% (active) and 0%, respectively. The outcome in assay [5], in assay [6], in assay [7] and in assay [8] was inactive.
On to `Fc1ccc(NC(=S)NN=Cc2ccccn2)cc1`, for which the growth inhibition in assay [1] was 67% (active); in assay [4], 95% (active). The inhibition is 56% (active) in assay [2] and -1% in assay [3]. The outcome in assay [5], in assay [6], in assay [7] and in assay [8] was inactive.
With `CCOc1cc(C(=O)Nc2ccccc2N2CCN(S(C)(=O)=O)CC2)cc(OCC)c1OCC`, the values for the growth inhibition in assay [1] and in assay [4] were 80% (active) and 91% (active), respectively. The inhibition in assay [2] is -1%; in assay [3], -2%. Besides, the outcome in assay [5], in assay [6], in assay [7] and in assay [8] was inactive.
In the case of `Cc1cc(F)ccc1Nc1nc(N(C)c2ccccc2)c2cccc(O)c2n1`, the growth inhibition is 81% (active) in assay [1] and 92% (active) in assay [4]. Moreover, the inhibition in assay [2] is 38%; in assay [3], 2%. Besides, the result in assay [5], in assay [6], in assay [7] and in assay [8] was inactive.
As for `O=c1cc(NCCCN(Cc2cc3c(Cl)cc(Cl)cc3[nH]2)Cc2cc3c(Cl)cc(Cl)cc3[nH]2)[nH]c2ccccc12`, the growth inhibition in assay [1] is 80% (active); in assay [4] it was 87% (active). Further, the results for the inhibition in assay [2] and in assay [3] were 23% and -6%, respectively. Further, the outcome in assay [5], in assay [6], in assay [7] and in assay [8] was inactive.
For `Cc1cccc2[nH]c(-c3cccc(-c4cccc(C(=O)NCc5nccn5C)c4)c3)nc12`, the growth inhibition in assay [1] was 50% (active); in assay [4], 99% (active). In addition, the inhibition is 22% in assay [2] and 8% in assay [3]. The outcome in assay [5], in assay [6], in assay [7] and in assay [8] was inactive.
Take `Fc1ccccc1-c1cc(Nc2ccncc2)nc(-c2cccnc2)n1`: the growth inhibition is 89% (active) in assay [1] and 103% (active) in assay [4]. Further, the inhibition in assay [2] is 91% (active); in assay [3], 3%. For the same molecule, the result in assay [5], in assay [6], in assay [7] and in assay [8] was inactive.

A word on the inhibition: it is the change of the read-out against control, counted positive when it falls.
